Results taken from PubChem BioAssay (NCATS).
Inconclusive results are not listed. Activity calls are given as the source filed them. Calls come from the whole dose curve; as a rule, active = well fitted curve in the direction sought with a large enough effect; inconclusive = small, poorly fitted or top-dose-only effect, or another doubt; inactive = no such curve, though single readings can be large; an effect the other way counts as inactive or inconclusive.

Tests used:
[1] = qHTS of pediatric cancer cell lines to identify multiple opportunities for drug repurposing: Primary screen for BT-37 cells (AID 1347094); note: series mostly up to about 57 µM
Procedure, shortened: (§1)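 Cells seeded at 500-1,000 cells/well in growth media, rested 5 hours at 37 degrees C, 5% CO2, then dosed; MIPE compounds at 11-point (from 0.78 nM) and NPC at 8-point (from 0.59 nM) final concentrations. Viability by CellTiter-Glo luminescence after 48 hours.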

[2] = qHTS of pediatric cancer cell lines to identify multiple opportunities for drug repurposing: Primary screen for NB-EBc1 cells (AID 1347095)
Procedure, shortened: as §1

[3] = qHTS of pediatric cancer cell lines to identify multiple opportunities for drug repurposing: Primary screen for U-2 OS cells (AID 1347096); note: nearly all actives have a fitted effect of over 50% in size
Procedure, shortened: (§2)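 Cells (500-1,000/well) in growth media were settled 5 h at 37 degrees C, then given compounds for 48 h. Viability was read as CellTiter-Glo luminescence. Primary runs used MIPE at 11 points (0.78 nM-46 µM) and NPC at 8 points (0.59 nM-46 µM); follow-ups used 11 points.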

[4] = qHTS of pediatric cancer cell lines to identify multiple opportunities for drug repurposing: Primary screen for Saos-2 cells (AID 1347097); note: nearly all actives have a fitted effect of over 40% in size
Procedure, shortened: as §1

[5] = qHTS of pediatric cancer cell lines to identify multiple opportunities for drug repurposing: Primary screen for SK-N-SH cells (AID 1347098);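 note: DMSO served as neutral control and bortezomib at 2.3 µM as positive control; nearly all actives have a fitted effect of over 65% in size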
Procedure, shortened: (§3)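 Cells (500-1,000/well) rested 5 h, then received compounds for 48 h; metabolically active cells were measured by CellTiter-Glo luminescence. Final concentrations spanned up to 46 µM (MIPE, 11-point) or 0.59 nM-46 µM (NPC, 8-point) in primary screens, 11-point in follow-ups.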

[6] = qHTS of pediatric cancer cell lines to identify multiple opportunities for drug repurposing: Primary screen for NB1643 cells (AID 1347099); note: nearly all actives have a fitted effect of over 50% in size
Procedure, shortened: as §1

[7] = qHTS of pediatric cancer cell lines to identify multiple opportunities for drug repurposing: Primary screen for LAN-5 cells (AID 1347100)
Procedure, shortened: as §2

[8] = qHTS of pediatric cancer cell lines to identify multiple opportunities for drug repurposing: Primary screen for BT-12 cells (AID 1347101); note: nearly all actives have a fitted effect of over 25% in size
Procedure, shortened: as §3

[9] = qHTS of pediatric cancer cell lines to identify multiple opportunities for drug repurposing: Primary screen for Rh18 cells (AID 1347102); note: nearly all actives have a fitted effect of over 65% in size
Procedure, shortened: as §2

[10] = qHTS of pediatric cancer cell lines to identify multiple opportunities for drug repurposing: Primary screen for OHS-50 cells (AID 1347103); note: nearly all actives have a fitted effect of over 40% in size
Procedure, shortened: as §3

Measured: Potency

C[C@]12CCC(=O)C=C1CC[C@@H]1[C@@H]2CC[C@]2(C)C(=O)CC[C@@H]12
inactive: [1] | [2] | [3] | [4] | [5] | [6] | [7] | [8] | [9]

CCN[C@@H](C)Cc1cccc(C(F)(F)F)c1
inactive: [1] | [2] | [3] | [4] | [5] | [6] | [7] | [8] | [9] | [10]

O=C1c2ccccc2C(=O)c2ccccc21
inactive: [1] | [2] | [3] | [4] | [5] | [6] | [7] | [8] | [9] | [10]

CN1C(=O)CCS(=O)(=O)C1c1ccc(Cl)cc1 (stereo not drawn)
inactive: [1] | [2] | [3] | [4] | [5] | [6] | [7] | [8] | [9] | [10]

COc1ccc2c(c1OC)C(=O)O[C@H]2[C@@H]1c2cc3c(cc2CCN1C)OCO3
inactive: [1] | [2] | [3] | [4] | [5] | [6] | [7] | [8] | [9] | [10]

ClCCN1CCCC1
inactive: [1] | [2] | [3] | [4] | [5] | [6] | [7] | [8] | [9] | [10]

NC1=NC(=O)C(c2ccccc2)O1 (stereo not drawn)
inactive: [1] | [2] | [3] | [4] | [5] | [6] | [7] | [8] | [9] | [10]

CCc1cc2c(s1)-n1c(C)nnc1CN=C2c1ccccc1Cl
inactive: [1] | [2] | [3] | [4] | [5] | [6] | [7] | [8] | [9]

NC(=O)CS(=O)C(c1ccccc1)c1ccccc1 (stereo not drawn)
inactive: [1] | [2] | [3] | [4] | [5] | [6] | [7] | [8] | [9] | [10]

O=c1[nH]c2ccccc2n1C1CCNCC1
inactive: [1] | [2] | [3] | [4] | [5] | [6] | [7] | [8] | [9] | [10]

C#CC(O)(C=CCl)CC (stereo not drawn)
inactive: [1] | [2] | [3] | [4] | [5] | [6] | [7] | [8] | [9] | [10]

NCCc1ccc(O)cc1
inactive: [1] | [2] | [3] | [4] | [5] | [6] | [7] | [8] | [9] | [10]

COP(=S)(OC)Oc1cc(Cl)c(Cl)cc1Cl
inactive: [1] | [2] | [3] | [4] | [5] | [6] | [7] | [8] | [9] | [10]

C=CCN1C[C@H](C)N([C@H](c2ccc(C(=O)N(CC)CC)cc2)c2cccc(OC)c2)C[C@H]1C
inactive: [1] | [2] | [3] | [4] | [5] | [6] | [7] | [8] | [9] | [10]

CCN[C@@H](C)Cc1ccccc1
inactive: [1] | [2] | [3] | [4] | [5] | [6] | [7] | [8] | [9] | [10]

COC(=O)[C@@H](N)CCCN/C(N)=N/[N+](=O)[O-]
inactive: [1] | [2] | [3] | [4] | [5] | [6] | [7] | [8] | [9] | [10]

CCC(CC)(CNC(=O)CCCO)c1cccc(OC)c1
inactive: [1] | [2] | [3] | [4] | [5] | [6] | [7] | [8] | [9] | [10]

C[C@@H](N)[C@@H](O)c1ccccc1
inactive: [1] | [2] | [3] | [4] | [5] | [6] | [7] | [8] | [9] | [10]

COc1cccc([C@@]2(O)CCCC[C@@H]2CN(C)C)c1
inactive: [1] | [2] | [3] | [4] | [5] | [6] | [7] | [8] | [9] | [10]

CCC1(CC)C(=O)C=CNC1=O
inactive: [1] | [2] | [3] | [4] | [5] | [6] | [7] | [8] | [9] | [10]

COc1cc(OC)c(OC)cc1C=O
inactive: [1] | [2] | [3] | [4] | [5] | [6] | [7] | [8] | [9] | [10]

Clc1cccc(SC2CCNCC2)n1
inactive: [1] | [2] | [3] | [4] | [5] | [6] | [7] | [8] | [9] | [10]

Cc1ncsc1CCCl
inactive: [1] | [2] | [3] | [4] | [5] | [6] | [7] | [8] | [9] | [10]
